Results taken from publication PMC5540273 (PLoS ONE, 2017).

How the values were obtained:
Conditions in all cases: concentration: 1 μM,replicates: in singlicate; n = 1
PLK2 = tested on: PLK2
PLK3 = tested on: PLK3
PLK4 = tested on: PLK4
PRKCD = tested on: PRKCD
PRKCE = tested on: PRKCE
PRKCH = tested on: PRKCH
PRKCI = tested on: PRKCI
PRKCQ = tested on: PRKCQ
PRKD1 = tested on: PRKD1
PRKD2 = tested on: PRKD2
PRKD3 = tested on: PRKD3
PRKG1 = tested on: PRKG1
PRKG2 = tested on: PRKG2
PRKR = tested on: T1, PRKR
T1 construct: gene EIF2AK2

PRKX = tested on: PRKX
PRP4 = tested on: PRP4
PYK2 = tested on: T2, PYK2
T2 construct: gene PTK2B

QSK = tested on: QSK
RAF1 = tested on: RAF1
RET = tested on: RET
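Further: KINOMEscan kinase panel screen.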

Compound	%Inh (PLK2) [%]	%Inh (PLK3) [%]	%Inh (PLK4) [%]	%Inh (PRKCD) [%]	%Inh (PRKCE) [%]	%Inh (PRKCH) [%]	%Inh (PRKCI) [%]	%Inh (PRKCQ) [%]	%Inh (PRKD1) [%]	%Inh (PRKD2) [%]	%Inh (PRKD3) [%]	%Inh (PRKG1) [%]	%Inh (PRKG2) [%]	%Inh (PRKR) [%]	%Inh (PRKX) [%]	%Inh (PRP4) [%]	%Inh (PYK2) [%]	%Inh (QSK) [%]	%Inh (RAF1) [%]	%Inh (RET) [%]
CC(=O)c1c(-c2ccncc2)[nH]c(-c2ccncc2)c1C [GW493036]	0	0	0	0	25	13	0	0	2	15	100	75	73	0	0	22	0	0	41	26
O=C(Nc1cccc(C(F)(F)F)c1)c1cccc(Oc2ccc3nccn3n2)c1	11	0	0	22	1	0	13	51	0	0	0	19	1	0	17	8	0	6	75	69
CCCC(=O)Nc1n[nH]c2ncccc12 [SB-601436]	7	7	0	0	19	0	0	0	0	0	0	5	0	0	0	8	7	0	0	0
CS(=O)(=O)c1cccc(CNc2nc(Nc3ccc4c(c3)[C@@H]3C[C@@H]4CNC3=O)ncc2C(F)(F)F)c1	0	0	98.7	0	5	0	8	14	22	28	22	0	0	0	0	10	66	0	0	100
Cc1ccc(C(=O)Nc2ccc(Oc3ccc4nc(NC(=O)C5CC5)cn4c3)c(F)c2)c(=O)n1-c1ccccc1	0	0	35	0	0	0	28	24	0	0	0	5	0	4	0	38	19	0	82	100
O=C(Nc1ccc(Oc2ccc3nc(NC(=O)C4CC4)cn3n2)c(F)c1)c1cccn(-c2ccccc2)c1=O	0	0	0	0	0	0	28	0	0	9	0	30	1	0	0	0	19	0	87	99.9
Cn1ccc2ncnc(Oc3ccc(NC(=O)Nc4ccnc(C(F)(F)F)c4)c(Cl)c3)c21	0	0	11	0	0	0	0	7	0	4	0	0	9	0	1	14	9	0	16	100
C[C@@H]1CCN(C(=O)N2CCCC2)C[C@@H]1N(C)c1ncnc2[nH]ccc12	20	21	44	17	17	13	30	0	0	54	26	29	13	0	0	0	0	0	10	41
CN(c1ccc2c(c1)nc(NCc1ccc(F)cc1)n2C)c1ccnc(Nc2ccc(CS(C)(=O)=O)cc2)n1.Cl [GW813244]	3	21	73	11	100	0	18	0	0	24	7	9	0	0	0	0	39	0	96.4	100
O=C(Nc1cccc(Oc2ccc3nccn3n2)c1)Nc1cccc(C(F)(F)F)c1	0	0	0	10	0	0	11	9	2	24	20	6	0	0	0	11	3	14	90	86
